Screening data as filed in PubChem BioAssay.
Marburg entry inh: inhibitors of Marburg virus binding or cell entry | 300,000 compounds, 1.8% hits | Marburg virus pseudotyped entry inhibition, cell reporter | Potency, µM (titrated, usually from 37.8 µM), inactives show at the top dose activity change, negative = inhibition, most hits filed as inhibitors | AID 540276; calls by dose curve; tested in HEK293 cells; further: potency means the concentration at half of the fitted maximal effect
Pf growth 48h: inhibits P. falciparum growth in the first generation, 48 h. P. falciparum luciferase growth in erythrocytes, 48 h. Potency, µM (doses to about 28.7 µM), without a hit: top-dose activity change, negative = inhibition, actives largely listed as inhibitors. 310,000 compounds, 5.9% hits. AID 504832; further: potency means the concentration at half of the fitted maximal effect
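Growth was read as firefly luciferase luminescence after a 48 h, 37 C, 5% CO2 exposure of compounds to reporter-bearing P. falciparum cultures (0.1% parasitemia, 2% hematocrit final) in Albumax-supplemented RPMI 1640.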
LASV entry inh: blocks Lassa virus binding to or entry into cells; Potency, µM (titrated, usually from 37.9 µM), for inactives: top-dose activity change, negative = inhibition, hits mostly inhibitors; AID 540256; Lassa virus pseudotype entry inhibition, cell reporter; 300,000 compounds, 1.2% hits; calls by dose curve; tested in HEK293 cells; further: potency means the concentration at half of the fitted maximal effect; nearly all actives have a fitted effect of over 50% in size
Pf growth 96h: inhibits malaria parasite growth, 96 h. P. falciparum luciferase reporter growth, 96 h. 320,000 compounds, 6.9% hits. Potency, µM (doses to about 28.7 µM), inactives show at the top dose activity change, negative = inhibition, hits mostly inhibitors; further: potency means the concentration at half of the fitted maximal effect
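Luminescence readout: decreased luciferase signal marks inhibited growth of reporter-expressing P. falciparum in infected red cells (2% hematocrit, 0.05% parasitemia final), exposed to compound two generations (96 h, 37 C, 5% CO2).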
HCV inhibitor: HCV inhibition. Huh7.5.1 HCVcc-Cre infection, luciferase reporter, 44 h. Potency, µM (titrated, usually from 41.8 µM), without a hit: at the top dose activity change, negative = inhibition, usual class: inhibitors. 340,000 compounds, 3.4% hits. AID 651820; further: potency means the concentration at half of the fitted maximal effect
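Cells seeded at 1,000/well and cultured 4 h, then compounds added followed by HCVcc-Cre virus (~0.5 moi). After 44 h further culture, luciferase substrate was added, plates held 15 min at room temperature, and luminescence read for 15 sec.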
HCMV inh: blocks human cytomegalovirus replication; activity change, negative = inhibition, % at 57.5 µM; 410,000 compounds, 4.5% hits; HFF cells, HCMV-luciferase reporter, 72 h; hits give low values; in the data active means activity change below about -60%; inconclusive means no clear call, values can overlap the other calls; inactive means above about -39%
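Cell-based, HFFs, 1000 cells/well, 16 h 37C; cpds in DMSO + HCMV-luc, MOI 1 PFU/cell; 72 h 37C; OneGlo luminescence after 5 min RT; norm. to buffer vs Salinomycin 10uM.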
* hit, by the source's call; ? = inconclusive; . = no result shown; [ ] = dose if it differs, or a comment. Rows were chosen to be rich in hits. Some 14% of all compounds tested hit in one or more screens of this group. Unless noted, the call rests on the fitted dose curve; in most records, active means well fitted inhibition curve with a large enough effect; inconclusive means small, poorly fitted or top-dose-only effect, or another doubt; inactive means no such curve, though single readings can be large or run the other way. On the % scale 0 is the no-effect control and ±100 the full control effect.

SMILES	Marburg entry inh	Pf growth 48h	LASV entry inh	Pf growth 96h	HCV inhibitor	HCMV inh
Cc1noc(/C=C/c2ccco2)c1S(=O)(=O)N1CCC(C(=O)N(C)Cc2ccccc2)CC1	-7%	1.9µM*	-8%	8%	?	0
CCOC(=O)C1CCCN(C(=O)c2cccc(S(=O)(=O)N(Cc3ccccc3)c3ccccc3OC)c2)C1 (stereo not drawn)	-25%	10µM*	-23%	?	18%	0
CCC(C)NC(=O)c1c(N)n(CCCOC)c2nc3ccccc3nc12 (stereo not drawn)	-22%	?	-10%	2.3µM*	8%	-30
Cc1nc(C(C)NC(=O)CCc2nnc(Cc3c[nH]c4ccccc34)o2)cs1 (stereo not drawn)	10%[46.1 µM]	-24%	11%[46.1 µM]	4.7µM*	11%	-13
CS(=O)(=O)Nc1cccc(C(=O)CC2(O)C(=O)Nc3ccccc32)c1 (stereo not drawn)	9%	14%	8%	4%	10%	-68*
COc1ccc2nc(C)cc(N3CCC(C(N)=O)CC3)c2c1	-2%[46.1 µM]	19%	-3%	-11%	7%	?
Oc1cc(-c2cccnc2)cc2cccnc12	.	7.4µM*	.	4.1µM*	.	-94*
COc1ccc(CN(C)C(=O)c2cccc(S(=O)(=O)N3CCN(c4ccccc4)CC3)c2)c(OC)c1OC	?	?	?	?	8.9µM*	-70*
O=C(NC1CC2CCCC(C1)N2Cc1ccccc1)c1cccc(F)c1 (stereo not drawn)	.	?	.	?	-9%	2
OC(c1ccc(F)c(F)c1)c1nc(-c2cccc3cccnc23)cs1 (stereo not drawn)	.	.	.	.	.	18
COC(=O)C1=C(c2c(C)noc2C)C[C@@H]2CC[C@H]1N2C(=O)N1CCOCC1	.	75%	.	6%	27%	-2
CCc1nn(CC(=O)NCC(C)c2ccccc2)c(=O)c2cc3c(OC)cccc3n12 (stereo not drawn)	2%[46.1 µM]	.	.	.	.	11
CCCCCCCNC(=O)C1(CC2CC(c3cccc(Br)c3)=NO2)CCN(C(=O)CCCCCBr)CC1 (stereo not drawn)	.	13µM*	.	?	?	74
CN(C)/N=C/c1ccc(P(c2ccc(/C=N/N(C)C)o2)c2ccc(/C=N/N(C)C)o2)o1	?	-16%	?	-24%	?	-62*
COc1cc(-c2nccc3[nH]nc(-c4ccccc4)c23)cc(OC)c1OC	.	.	.	.	.	-19
CCCCCCNC(=O)N[C@@H](Cc1ccc(O)cc1)C(=O)NCCC[C@H]1CN2C(=NC[C@H]2C)N1CC1CCC1	.	9.3µM*	.	3.3µM*	1%[8.37 µM]	.
CC(=O)O[C@H]1C(=O)[C@@]2(C)[C@H]([C@H](OC(=O)c3ccccc3)[C@]3(O)C[C@H](OC(=O)[C@H](O)[C@@H](NC(=O)c4ccccc4)c4ccccc4)C(C)=C1C3(C)C)[C@]1(OC(C)=O)CO[C@@H]1C[C@@H]2O	?	0.074µM*	.	0.059µM*	?	-70*
O=c1[nH]c(O)c(C=Nc2ccc(F)c(Cl)c2)c(=O)[nH]1	.	21%	.	22%	10%	?
CCC(C(=O)c1ccccc1)N(C(=O)c1ccccc1Cl)N1C(=O)C2C3C=CC(C3)C2C1=O (stereo not drawn)	-21%	?	-4%	10µM*	0%	-24
CC1Oc2cc3oc4c(O)c5c(cc4c(=O)c3c(O)c2C1(C)C)C=CC(C)(C)O5 (stereo not drawn)	.	.	.	.	5µM*	.
COc1cc2c3c(c1OC)Oc1ccc(cc1)C[C@H]1c4c(cc(OC)c(OC)c4Oc4ccc(cc4)C[C@@H]3N(C)CC2)CCN1C	.	.	.	.	?	20
COc1ccc(Br)cc1C(=O)Nc1ccc2oc(-c3cccnc3)nc2c1	4%[46.1 µM]	.	19%[46.1 µM]	.	.	-19
CCCN1CC(=O)N2C(c3cccc(OC)c3OC)c3[nH]c4ccccc4c3C[C@H]2C1=O (stereo partly drawn)	.	9.3µM*	.	4.1µM*	-5%	76
CCOc1ccc(-c2c(C)n(-c3ccc(OCC)cc3)c3[n+]2CCCCC3)cc1	?	0.41µM*	?	?	2.5µM*	-95*
CCCCCCCCCCCCCC(=O)O[C@@H]1[C@@H](C)[C@@]2(O)[C@@H](C=C(CO)C[C@@]3(O)C(=O)C(C)=C[C@@H]23)C2C(C)(C)[C@@]21OC(C)=O (stereo partly drawn)	22µM*	.	6.5µM*	.	.	.
SMILES	Marburg entry inh	Pf growth 48h	LASV entry inh	Pf growth 96h	HCV inhibitor	HCMV inh
Cn1c(=O)c2c(nc(CN3CCN(c4ccccc4)CC3)n2CCCc2ccccc2)n(C)c1=O	26%	.	12%	.	18%	43
CC(=O)n1cc([C@H]2C=C(C(=O)Nc3ccccc3)O[C@@H](OCc3ccc(CO)cc3)C2)c2ccccc21	.	8.3µM*	.	12µM*	-15%[8.37 µM]	.
COc1cccc(CC2(CO)CCCN(Cc3c(C)cc(C)cc3-n3cccn3)C2)c1 (stereo not drawn)	.	?	.	?	?	-69*
O=C(NCc1ccccc1F)C(=O)NCC(c1ccco1)S(=O)(=O)c1ccccc1 (stereo not drawn)	.	.	-19%[46.1 µM]	.	.	-18
COc1ccccc1C(C)NC(=O)CCC(=O)N1CCN(S(=O)(=O)c2ccc(Cl)cc2)CC1 (stereo not drawn)	?	.	?	.	?	-33
Cc1ccc(-c2nc(C#N)c(NCC3CCCO3)o2)cc1 (stereo not drawn)	1%[46.1 µM]	50%	.	53%	-10%	56
CCOC(=O)CC(NS(=O)(=O)c1cc(-c2cc(C)no2)ccc1C)c1ccc(C)cc1 (stereo not drawn)	.	.	?	.	.	-34
CCOC(=O)N1CCN(C(=O)N2CCOCC2)CC1	8%	3%	21%	-7%	6%	2
CC(C)OC(=O)CSc1nnc2n1C(C)(C)Cc1ccccc1-2	0%	-6%	2%	?	-4%	-28
COc1ccc([N+](=O)[O-])cc1Nc1c2ccccc2nc2ccccc12	.	12µM*	.	17µM*	?	?
N#C/C(=C\c1ccccc1)C(=O)N1CCC(C(N)=O)CC1	?	-17%	1%[46.1 µM]	-14%	-10%	-16
Cc1cccnc1NC(=S)Nc1ncccc1C	?	163%	?	368%	-1%	10
CC1CCC(=NNC(=O)Cc2ccccc2)CC1 (stereo not drawn)	5%	?	8%	?	25%	-35
CC(=O)O[C@@]12CO[C@@H]1C[C@@H](O)[C@@]1(C)C(=O)[C@H](O)C3=C(C)[C@@H](OC(=O)[C@H](O)[C@@H](NC(=O)c4ccccc4)c4ccccc4)C[C@@](O)([C@@H](OC(=O)c4ccccc4)C12)C3(C)C (stereo partly drawn)	.	?	.	0.046µM*	0.32µM*	?
CC(=O)O[C@H]1C(=O)[C@@]2(C)[C@H]([C@H](OC(=O)c3ccccc3)[C@]3(O)C[C@H](OC(=O)[C@H](O)C(NC(=O)c4ccccc4)c4ccccc4)C(C)=C1C3(C)C)[C@]1(OC(C)=O)CO[C@@H]1C[C@@H]2O (stereo partly drawn)	.	0.1µM*	.	0.074µM*	?	-83*
Cc1ccc(/C=C2\C(=O)ON=C2c2ccccc2)o1	-9%[46.1 µM]	16%	-6%	18%	20%	?
CC1Cc2ccccc2N1C(=O)CSc1nnc2c(n1)[nH]c1ccccc12 (stereo not drawn)	-13%	?	-11%	?	-5%	-5
O=C(NNc1c2ccccc2nc2ccccc12)C(O)c1ccccc1 (stereo not drawn)	.	?	.	0.41µM*	?	0
COc1cccc([C@@H]2Oc3ccc(OC)cc3C[C@@H]2OC(=O)N[C@H]2CCCc3ccccc32)c1	3%[14.2 µM]	.	.	.	.	.
COc1ccc(Cl)cc1C(=O)NCc1nnnn1-c1ccccc1	.	.	-5%[46.1 µM]	.	.	-1
O=C(NCCSCc1c(F)cccc1Cl)c1ccco1	12%[46.1 µM]	?	2%	-20%[5.75 µM]	8%	45
CCS(=O)(=O)c1ncc(N(Cc2ccco2)Cc2sccc2C)c(C(=O)Nc2ccc(C)cc2C)n1	?	.	3%[46.1 µM]	.	.	-13
CCO[C@H]1OC(C(=O)NCc2ccccc2)=C[C@@H](C2CC2)[C@@H]1CCCO	.	?	.	-19%	-21%	-4
